Test systems include SN12C renal; UO-31 renal; TK-10 renal; ACHN renal; CAKI-1 renal; A498 renal; HL-60(TB) leukemia; CCRF-CEM leukemia; EKVX NSCLC; SK-MEL-2 melanoma.
Assay in all cases: NCI-60 one-dose screen, 48 h (100 = growth as untreated, 0 = no growth, -100 = all killed)
Common to all, as to details: 10 µM unless noted

Several values for one entry are separate records, joined by “and”; a condition that tells them apart may be missing. Equal entries are not always repeated. Compounds without any hit were thinned out: in the full panel of roughly 83,000, 20% have a hit.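 The endpoint reported here, percent growth, reads 100 for growth as untreated, 0 for no net growth and -100 for all cells dead.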 A number with no mark means an inactive call. Activity calls are given as the source filed them. How the source made its calls: active means growth percent below 10; inactive means the rest.

On to `O=C(NC(Cl)=C(Cl)Cl)P(=O)(c1ccccc1)c1ccccc1`, for which the growth in the assay with SN12C renal is 107%; in the assay on UO-31 renal, 95.8%; with TK-10 renal it was 118%; in the assay on ACHN renal, 112%; in the assay with CAKI-1 renal it was 85.7%; in the assay on A498 renal, 102%. In addition, the growth with HL-60(TB) leukemia was 110%; in the assay on CCRF-CEM leukemia, 98.6%.
Consider `O=[N+]([O-])c1ccc(CI)cc1`, for which the growth in the assay with SN12C renal is 60%; in the assay on UO-31 renal, 91.9%; in the assay on TK-10 renal it was 112%; in the assay with ACHN renal, 65.5%; in the assay with CAKI-1 renal, 54.5%; with A498 renal, 95.7%. Further, the growth was 64.4% with HL-60(TB) leukemia and 21.5% in the assay with CCRF-CEM leukemia.
`CCCC[C@@H]1CCN2C[C@@H](O)[C@@H](O)[C@@H]2[C@H]1O`: the growth in the assay on TK-10 renal was 113% [100 µM] and 98.7% [100 µM].
Regarding `Cc1ccc(NC(=O)c2cc3ccccc3cc2O)c(C)c1`, in the assay on HL-60(TB) leukemia, the growth is 54.3%.
With `COc1cc(C=C2C(=O)NC(=O)NC2=O)ccc1O`, the growth is 153% in the assay on EKVX NSCLC; 96.5% in the assay with SN12C renal; 94.4% with UO-31 renal; 127% in the assay on TK-10 renal; 101% in the assay with ACHN renal; 69% in the assay on A498 renal. The growth was 95.6% in the assay with HL-60(TB) leukemia and 113% in the assay with CCRF-CEM leukemia.
`CCCCOC(N)=O`: the growth in the assay with SK-MEL-2 melanoma is 113%; in the assay with SN12C renal it was 103%; in the assay with UO-31 renal, 89.1%; in the assay on ACHN renal, 111%; in the assay with CAKI-1 renal it was 103%; with A498 renal, 125%. For the same compound, in the assay on CCRF-CEM leukemia, the growth is 102%.
Take `C=C1C(=O)OC2/C=C(\C)CC/C=C(/C)CC(OC(=O)/C(=C/CO)CO)C12` (stereo not given): the growth in the assay on TK-10 renal is -78.7% [100 µM] (active) and -88.5% [100 µM] (active).
On to `O=C1c2ccccc2C(=O)N1N1CC1c1ccccc1` (stereo not given), for which the growth in the assay with SN12C renal is 104%; in the assay with UO-31 renal, 91.3%; in the assay on TK-10 renal it was 107%; in the assay on CAKI-1 renal it was 95.7%; in the assay on A498 renal it was 104%; with HL-60(TB) leukemia it was 102%. In the assay on CCRF-CEM leukemia, the growth is 94.7%.
As for `COC12CC3C4=CCOC5CC(=O)N6c7ccccc7C1(CCN2C4)C6C53` (stereo not given), the growth with SK-MEL-2 melanoma is 108%; in the assay with UO-31 renal it was 92.7%; in the assay with TK-10 renal, 100%; with ACHN renal it was 113%; with CAKI-1 renal, 102%; in the assay on A498 renal, 94.6%. In addition, the growth with CCRF-CEM leukemia was 99.7%.
Take `O=[N+]([O-])c1c(Cl)cc(Cl)c([N+](=O)[O-])c1Cl`: the growth in the assay on SK-MEL-2 melanoma was 112%; in the assay on UO-31 renal, 151%; in the assay with TK-10 renal it was 112%; in the assay with ACHN renal, 103%; in the assay with A498 renal it was 111%; with HL-60(TB) leukemia, 85.2%. Moreover, in the assay with CCRF-CEM leukemia, the growth was 53.5%.

The values are drawn from PubChem BioAssay (NCI).
